From PubChem BioAssay (NCATS)
Results filed as inconclusive are left out. Entries that show only a call come without a potency. Values without a mark were called inactive. Activity calls are given as the source filed them. The call rests on the fitted dose curve; in most records, active means well fitted cell-killing curve with a large enough effect; inconclusive means small, poorly fitted or top-dose-only effect, or effect the other way; inactive means no such curve, though single readings can be large or run the other way.

Tests used:
[1] = Quantitative High-Throughput drug screen in 47 multiple myeloma cell lines against the NCATS MIPE library collection: OCIMY5_PLB cell viability assay (AID 1918988); further: nearly all actives have a fitted effect of over 65% in size; further: potency means the concentration at half of the fitted maximal effect
In short: (§1)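 MIPE 4.0 approved/investigational drugs; 500 cells/well; 48 h 37 °C humidified 5% CO2; CTG luminescence readout; DMSO = 100%, media = 0% viability.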

[2] = Quantitative High-Throughput drug screen in 47 multiple myeloma cell lines against the NCATS MIPE library collection: SKMM1_PLB cell viability assay (AID 1919863); conditions: SKMM1 myeloma viability, CellTiter-Glo ATP, 48 h; viability: stronger effect = lower value; further: nearly all actives have a fitted effect of over 35% in size; further: potency means the concentration at half of the fitted maximal effect
In short: as §1

[3] = Quantitative High-Throughput drug screen in 47 multiple myeloma cell lines against the NCATS MIPE library collection: U266_ATCC cell viability assay (AID 1919864); further: nearly all actives have a fitted effect of over 35% in size; further: potency means the concentration at half of the fitted maximal effect
In short: as §1

[4] = Quantitative High-Throughput drug screen in 47 multiple myeloma cell lines against the NCATS MIPE library collection: XG6_PLB cell viability assay (AID 1919865); further: nearly all actives have a fitted effect of over 40% in size; further: potency means the concentration at half of the fitted maximal effect
In short: as §1

[5] = Quantitative High-Throughput drug screen in 47 multiple myeloma cell lines against the NCATS MIPE library collection: XG1_PLB cell viability assay (AID 1919866); further: nearly all actives have a fitted effect of over 35% in size; further: potency means the concentration at half of the fitted maximal effect
In short: as §1

[6] = Quantitative High-Throughput drug screen in 47 multiple myeloma cell lines against the NCATS MIPE library collection: VP6_DJ cell viability assay (AID 1919867); further: nearly all actives have a fitted effect of over 40% in size; further: potency means the concentration at half of the fitted maximal effect
In short: as §1

[7] = Quantitative High-Throughput drug screen in 47 multiple myeloma cell lines against the NCATS MIPE library collection: PE2_PLB cell viability assay (AID 1919869); further: nearly all actives have a fitted effect of over 35% in size; further: potency means the concentration at half of the fitted maximal effect
In short: as §1

[8] = Quantitative High-Throughput drug screen in 47 multiple myeloma cell lines against the NCATS MIPE library collection: PCM6_Riken cell viability assay (AID 1919870); further: nearly all actives have a fitted effect of over 30% in size; further: potency means the concentration at half of the fitted maximal effect
In short: as §1

[9] = Quantitative High-Throughput drug screen in 47 multiple myeloma cell lines against the NCATS MIPE library collection: UTMC2_PLB cell viability assay (AID 1919868); conditions: CellTiter-Glo ATP luminescence, 48 h; viability (% of DMSO control): at 45.8 µM (top of the series); further: nearly all actives have a fitted effect of over 55% in size; further: potency means the concentration at half of the fitted maximal effect
In short: as §1

[10] = Quantitative High-Throughput drug screen in 47 multiple myeloma cell lines against the NCATS MIPE library collection: OPM1_PLB cell viability assay (AID 1918989); further: nearly all actives have a fitted effect of over 40% in size
In short: as §1

## O=C(O)COCCN1CCN(C(c2ccccc2)c2ccc(Cl)cc2)CC1 (centres undefined)
[1]
  Potency: inactive
[2]
  viability: 122%
[3]
  Potency: inactive
[4]
  Potency: inactive
[5]
  Potency: inactive
[6]
  Potency: inactive
[7]
  Potency: inactive
[8]
  Potency: inactive

## Cc1cc(C=c2sc3nc4ccccc4n3c2=O)c(C)n1-c1ccccc1
[1]
  Potency: 4.69 µM (active)
[4]
  Potency: inactive
[6]
  Potency: inactive
[7]
  Potency: inactive
[8]
  Potency: inactive

## NS(=O)(=O)c1cc2c(cc1Cl)NC=NS2(=O)=O
[1]
  Potency: inactive
[3]
  Potency: inactive
[6]
  Potency: inactive
[7]
  Potency: inactive

## NCCc1ccc(O)c(O)c1
[1]
  Potency: 20.9 µM (active)
[3]
  Potency: 23.5 µM (active)
[6]
  Potency: 23.5 µM (active)

## c1ccc([C@H]2CN3CCSC3=N2)cc1
[1]
  Potency: inactive
[2]
  viability: 159%
[3]
  Potency: inactive
[4]
  Potency: 23.5 µM (active)
[5]
  Potency: 16.6 µM (active)
[9]
  Potency: inactive
[7]
  Potency: inactive

## CC[C@@H](C)[C@H](NC(=O)[C@H](CC1CCCCC1)NC(=O)c1ccno1)C(=O)N1CCC2(CCc3ccccc32)CC1
[1]
  Potency: 8.33 µM (active)
[10]
  Potency: inactive
[7]
  Potency: inactive

## NCCCC(N)(C(=O)O)C(F)F (centres undefined)
[1]
  Potency: 0.332 µM (active)
[2]
  viability: 97%
[5]
  Potency: inactive
[7]
  Potency: inactive

## CCOc1ccn(-c2ccc(F)cc2)c(=O)c1C(=O)Nc1ccc(Oc2ccnc(N)c2Cl)c(F)c1
[1]
  Potency: 8.33 µM (active)
[4]
  Potency: 11.8 µM (active)
[5]
  Potency: 3.32 µM (active)
[9]
  Potency: 13.2 µM (active)
[7]
  Potency: 13.2 µM (active)

## COc1ccc2nc(S(=O)Cc3ncc(C)c(OC)c3C)[nH]c2c1 (centres undefined)
[1]
  Potency: inactive
[6]
  Potency: 16.6 µM (active)
[7]
  Potency: inactive
[8]
  Potency: 20.9 µM (active)

## NC(=O)c1ccc(-c2nc(-c3ccc4c(c3)OCO4)c(-c3ccccn3)[nH]2)cc1
[1]
  Potency: 9.35 µM (active)
[3]
  Potency: inactive
[4]
  Potency: inactive

## C[C@]1(c2nc3c(C(N)=O)cccc3[nH]2)CCCN1
[10]
  Potency: inactive

## CCOC(=O)N1CCC(=C2c3ccc(Cl)cc3CCc3cccnc32)CC1
[1]
  Potency: 20.9 µM (active)
[2]
  Potency: 20.9 µM (active)
[3]
  Potency: 33.2 µM (active)
[8]
  Potency: inactive

## CC(C)(Sc1ccc(CCN(CCCCC2CCCCC2)C(=O)NC2CCCCC2)cc1)C(=O)O
[10]
  Potency: inactive
[2]
  Potency: 14.8 µM (active)
[3]
  Potency: 16.6 µM (active)
[4]
  Potency: inactive
[5]
  Potency: inactive
[6]
  Potency: inactive
[8]
  Potency: inactive

## O=C(C1CC1)N1CC[C@@H](Cn2c(-c3ccc(-c4ccc5occc5c4)cc3)nc3cnccc32)C1
[1]
  Potency: 4.18 µM (active)
[2]
  viability: 107%
[5]
  Potency: 16.6 µM (active)

## CCCc1nn(C)c2c(=O)[nH]c(-c3cc(S(=O)(=O)N4CCN(C)CC4)ccc3OCC)nc12
[1]
  Potency: 7.43 µM (active)
[3]
  Potency: 20.9 µM (active)

## Cn1cc(-c2ccc3nnc(C(F)(F)c4ccc5ncccc5c4)n3n2)cn1
[1]
  Potency: 16.6 µM (active)
[7]
  Potency: inactive
[8]
  Potency: inactive

## C[C@]12CC[C@H](O)CC1=CC[C@@H]1[C@H]2CC[C@]2(C)C(c3cccnc3)=CC[C@H]12
[1]
  Potency: inactive
[2]
  Potency: 1.82 µM (active)
[3]
  Potency: inactive
[4]
  Potency: 3.23 µM (active)
[5]
  Potency: 3.23 µM (active)
[6]
  Potency: 8.12 µM (active)
[7]
  Potency: inactive

## Cc1cc(SCc2sc(-c3ccc(C(F)(F)F)cc3)nc2C)ccc1OCC(=O)O
[1]
  Potency: 3.72 µM (active)
[2]
  Potency: 16.6 µM (active)
[4]
  Potency: inactive
[8]
  Potency: inactive

## NC[C@H](O)c1ccc(O)c(O)c1
[1]
  Potency: 1.32 µM (active)
[3]
  Potency: inactive
[4]
  Potency: inactive
[5]
  Potency: inactive
[7]
  Potency: 11.8 µM (active)

## O=c1[nH]c(-c2ccc(C(F)(F)F)cc2)nc2c1CSCC2
[1]
  Potency: 5.26 µM (active)
[3]
  Potency: 18.7 µM (active)
[5]
  Potency: inactive

## COc1ccc(C2=N[C@H](c3ccc(Cl)cc3)[C@H](c3ccc(Cl)cc3)N2C(=O)N2CCNC(=O)C2)c(OC(C)C)c1
[1]
  Potency: 18.7 µM (active)
[2]
  Potency: 5.9 µM (active)
[3]
  Potency: 20.9 µM (active)
[4]
  Potency: 2.64 µM (active)
